Sampled rows, rich in hits. Any-hit rate of the full collection: about 4%.
Mtb UGM inh = M. tuberculosis UGM enzyme inhibitors, primary screen, biochemical, fluorescence polarization, single point. inhibition, % at 10 µM. 320,000 tested, 0.06% active. purified UGM, fluorescence polarization probe displacement. AID 504406, 2011; in the data active means inhibition above about 10%, passing the limit was not always enough; inconclusive means no clear call, values can overlap the other calls
Mtb FBA inh = Mtb FBA enzyme inhibitors, primary screen, biochemical, fluorescence, strain H37Rv; Fructose-bisphosphate aldolase (Mycobacterium tuberculosis (strain ATCC 25618 / H37Rv)), …; purified M. tuberculosis FBA, fluorescence read-out; inhibition, % at 1 µM; 360,000 tested, 2.3% active
Rv3671c inh = Rv3671c serine protease inhibitors, primary screen, biochemical, fluorescence polarization, M. tuberculosis H37Rv | P9WHR9 | inhibition, % at 5.96 µM | 320,000 tested, 0.048% active | AID 2606, 2010; in the data active means inhibition above about 38%;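 further: extracellular domain of Rv3671c used as enzyme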
GDH-TPI counter-1 = GDH-TPI coupling enzyme inhibitors, primary screen, artefact control for M. tuberculosis FBA inhibitor project, biochemical, absorbance, full deck. GDH-TPI coupled enzyme counterscreen, NADH absorbance. inhibition, % at 4.8 µM. 360,000 tested, 1.2% active. AID 588335, 2011; in the data active means inhibition above about 30%
Mtb bLac sens = beta-lactam sensitization of Mtb H37Rv, H37Rv; AID 434955, 2010; M. tuberculosis H37Rv growth with meropenem, percent inhibition; 330,000 tested, 0.27% active; inhibition, % at 25 µM; call rule not given here;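 further: growth measured after seven days incubation then overnight dye step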
RecA intein inh = Mtb RecA intein splicing inhibitors, primary screen, biochemical, fluorescence, HTS | Protein RecA (Mycobacterium tuberculosis (strain ATCC 25618 / H37Rv)), P9WHJ3 | cell-free RecA intein splicing | inhibition, % (no concentration beside the values) | 290,000 tested, 0.75% active | AID 2221, 2009; in the data active means inhibition above about 30%; inconclusive means no clear call, values can overlap the other calls
Target sequence (P9WHJ3 whole entry, looked up): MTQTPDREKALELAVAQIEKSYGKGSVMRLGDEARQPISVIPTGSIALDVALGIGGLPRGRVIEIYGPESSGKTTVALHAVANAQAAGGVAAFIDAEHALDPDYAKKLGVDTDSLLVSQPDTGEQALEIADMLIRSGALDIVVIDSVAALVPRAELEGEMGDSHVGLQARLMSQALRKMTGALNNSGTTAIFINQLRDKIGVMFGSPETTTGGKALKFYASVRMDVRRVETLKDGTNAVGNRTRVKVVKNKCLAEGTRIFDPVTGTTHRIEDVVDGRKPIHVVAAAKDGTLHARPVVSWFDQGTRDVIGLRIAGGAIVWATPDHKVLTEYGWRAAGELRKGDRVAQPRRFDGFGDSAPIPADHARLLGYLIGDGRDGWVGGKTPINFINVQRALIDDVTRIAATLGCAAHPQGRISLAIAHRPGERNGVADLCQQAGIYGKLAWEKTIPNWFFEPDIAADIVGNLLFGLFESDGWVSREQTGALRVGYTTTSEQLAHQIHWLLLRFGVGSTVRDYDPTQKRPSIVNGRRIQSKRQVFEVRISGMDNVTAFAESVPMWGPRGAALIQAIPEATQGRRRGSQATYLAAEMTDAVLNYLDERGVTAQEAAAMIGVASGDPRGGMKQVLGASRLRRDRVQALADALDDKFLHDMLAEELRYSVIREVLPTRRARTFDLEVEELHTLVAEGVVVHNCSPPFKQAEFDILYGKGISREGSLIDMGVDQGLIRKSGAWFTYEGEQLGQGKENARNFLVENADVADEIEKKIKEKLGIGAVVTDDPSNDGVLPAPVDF
Mtb FBA inh conf = M. tuberculosis aldolase blockers, biochemical, fluorescence, strain H37Rv, confirmation | shares compounds with Mtb FBA inh | purified M. tuberculosis FBA, fluorescence read-out | inhibition, % at 1 µM | 5,600 tested, 78% active | AID 651616, 2012
GDH-TPI counter-2 = GDH-TPI coupling enzyme inhibitors, artefact control for M. tuberculosis FBA inhibitor project, biochemical, fluorescence, high throughput | AID 652141, 2013 | 5,600 tested, 81% active | shares compounds with Mtb FBA inh | inhibition, % at 1 µM | GDH-TPI coupled enzyme counterscreen; in the data active means inhibition above about 10%
A number is an active result; i = inactive; ? = inconclusive; nt = no result given; + = active, no number. Unless noted, no stated cut-off is given here; in the data, active means inhibition above about 27%; inactive means the rest.

SMILES | Mtb UGM inh | Mtb FBA inh | Rv3671c inh | GDH-TPI counter-1 | Mtb bLac sens | RecA intein inh | Mtb FBA inh conf | GDH-TPI counter-2
Cc1cc(Nc2ccc(O)cc2)n2c(nc3ccccc32)c1C#N | i | i | i | i | i | i | nt | nt
COc1cc(OC)cc(-c2c(C#Cc3ccsc3)c3cc(-c4cc(OC)c(OC)c(OC)c4)ccc3n2C)c1 | i | 46.5 | i | i | i | nt | i | i
O=C(COc1ccc(S(=O)(=O)N2CCOCC2)cc1)NCCc1ccc(Cl)cc1 | nt | i | nt | i | nt | nt | nt | nt
CCOC(=O)c1ccccc1NC1CC(=O)N(c2ccccc2C)C1=O (configuration not stated) | i | 101.9 | i | i | i | i | 135.2 | 138.6
CC(CCc1ccccc1)NC(=O)COC(=O)c1ccc([N+](=O)[O-])cc1 (configuration not stated) | i | i | i | i | i | i | nt | nt
COc1ccc(-c2cn3cc(C)ccc3n2)cc1Br | i | 30 | i | i | i | i | 130 | 109
COc1ccc(CNC(=O)C[C@H]2C[C@H](C(=O)N3CCOCC3)[C@@]3(C)c4[nH]c5cc(-c6ccco6)ccc5c4CCN3C2=O)cc1OC | nt | 36.3 | nt | i | nt | nt | + | +
COc1ccc(-c2ccc(S(=O)(=O)N3CCOCC3)cc2)cc1 | i | 44 | i | i | i | i | 75 | 48
CN(C)C(=O)COc1ccc2ccc(=O)oc2c1 | i | i | i | i | i | i | nt | nt
Cc1nc([N+](=O)[O-])cn1CC(O)c1ccc(F)cc1 (configuration not stated) | i | i | i | i | i | i | nt | nt
CCc1nc2sc(C#N)c(N)c2c2c1CCCC2 | i | 49 | i | i | i | i | + | 171
Cc1c(Cl)cccc1NS(=O)(=O)c1c(C(=O)N2CCOCC2)c(C)n(C)c1C | i | i | i | i | i | i | nt | nt
CCC(C)NC(=O)c1cc2c(=O)n(CC)c3ccccc3c2s1 (configuration not stated) | i | 48 | i | i | i | i | 100 | 92
CC1=NN(c2ccc([N+](=O)[O-])cc2)C(=O)C1 | nt | i | nt | i | nt | nt | nt | nt
O=C(COc1ccc2c3c(c(=O)oc2c1)CCCC3)N[C@@H](Cc1ccccc1)C(=O)O | i | 59 | i | i | i | i | i | i
CCCN1C(=O)c2ccccc2NC1c1ccc(Cl)c(Cl)c1 (configuration not stated) | i | 60 | i | i | i | i | 104 | 107
Oc1ccc(-c2nc3ccccn3c2NCc2ccco2)cc1 | i | 52 | i | i | i | i | 70 | 55
O=C(CSc1nc(-c2ccc(F)cc2)cs1)NCC1CCCO1 (configuration not stated) | i | i | i | i | i | nt | nt | nt
Cc1cc2cc3c(=O)[nH]c(=O)cc-3n(CC(O)C(O)C(O)CO)c2cc1C (configuration not stated) | nt | i | nt | i | nt | nt | nt | nt
COc1ccc(-c2c[n+]3c4n2CCCCC4=C(c2ccc(Br)cc2)C3)cc1 | i | 75.3 | i | i | i | i | 136.2 | 104.9
CCN(CC(=O)NCc1cccs1)C(=O)/C=C/c1cc(OC)ccc1OC | nt | 37 | i | i | i | nt | 155 | 115
COCCNc1oc(/C=C/c2cccc(OC)c2)nc1S(=O)(=O)c1ccccc1 | nt | 47.2 | nt | 31.9 | nt | nt | 123.0 | 89.4
CN(C)CCCNC(=O)C[C@H]1C[C@H](C(=O)N2CCOCC2)[C@@]2(C)c3[nH]c4cc(-c5ccco5)ccc4c3CCN2C1=O | nt | 33 | nt | i | nt | nt | 135 | 110
CCOC(=O)C1=C(C)NC2=C(C(=O)CC(C)(C)C2)C1c1cccc(C)n1 (configuration not stated) | i | 37 | i | i | i | i | 174 | 159
CCOc1ccccc1-c1cncc(NC)n1 | nt | 74 | nt | i | nt | nt | 66 | 47
SMILES | Mtb UGM inh | Mtb FBA inh | Rv3671c inh | GDH-TPI counter-1 | Mtb bLac sens | RecA intein inh | Mtb FBA inh conf | GDH-TPI counter-2
Nc1ccc2oc3ccccc3c2c1 | nt | 27.2 | i | i | i | i | i | i
Cc1cccc(Oc2ccc(NC(=O)C3=CC=CN4CCS(=O)(=O)N=C34)cc2)c1 | i | i | i | i | i | nt | nt | nt
COc1ccc(S(=O)(=O)Nc2ccc(-n3cnnn3)cc2)cc1[N+](=O)[O-] | i | i | i | i | i | nt | nt | nt
O=C(c1ccc2c3n(nc2c1)-c1ccccc1CO3)N1CCCCC1 | i | i | i | i | i | i | nt | nt
CCOc1ccccc1/C=C/c1nc2ccccc2[nH]c1=O | i | 43 | nt | i | i | i | i | i
CCN1C(=O)CSc2ccc(C(=O)NCc3ccco3)cc21 | i | i | i | i | i | i | nt | nt
Cc1cccc(NC(=O)c2ccc3c(c2)CCN3S(C)(=O)=O)c1 | i | i | nt | i | i | i | nt | nt
CCOC(=O)N1CCC(NC(=O)CSCc2nc(-c3ccc(C)cc3)oc2C)CC1 | i | 51 | i | i | i | i | i | 20
CC(=O)[C@@]1(O)CC[C@H]2[C@@H]3CCC4=CC(=O)CC[C@]4(C)[C@H]3CC[C@@]21C | i | i | i | i | i | i | nt | nt
CC(=O)NN1C(=O)c2ccccc2NC1c1ccoc1 (configuration not stated) | i | 35 | i | i | i | i | 38 | 19
O=c1c2ccccc2nc2n1CCCN2 | i | 70 | i | i | i | i | + | +
Cc1ccc(-c2nc3ccc(C)cn3c2Cc2ccccc2C(F)(F)F)cc1 | nt | i | nt | nt | nt | nt | nt | nt
Cc1ccc2nc(-c3ccco3)c(Cc3cccc(F)c3)n2c1 | nt | 31 | nt | nt | nt | nt | + | 138
Cc1cc(C(O)c2ncc(-c3cccc4ccccc34)[nH]2)ccc1F (configuration not stated) | nt | 40.4 | nt | i | nt | nt | 56.3 | 40.6
O=C(Nc1cccc2ccccc12)c1ccc([N+](=O)[O-])cc1 | i | i | i | i | i | i | nt | nt
CCCCN(CCCC)CCNC(=O)c1cn(C)c2ccc(S(=O)(=O)N3CCCC3)cc2c1=O | i | i | i | i | i | i | nt | nt
COc1ccc(-c2oc3ccccc3c2C(=O)OCc2ccc(O)cc2)cc1 | i | 74 | i | i | i | i | 60 | 64
COc1cc(S(=O)(=O)NCc2ccncc2)ccc1Br | i | i | i | i | i | i | nt | nt
Cc1cc(-c2ccc(/C=N/n3cnnc3)o2)c(C)c([N+](=O)[O-])c1 | i | i | i | i | i | i | nt | nt
Cc1cc(Cl)ccc1NC(=O)CN(C)C1=NS(=O)(=O)c2ccccc21 | i | i | i | i | i | nt | nt | nt

Screening results from PubChem.
